Test [1] in a line: NCI Yeast Anticancer Drug Screen. Data for the rad50 strain (AID 155).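 Note: 0% = growth of vehicle-only cultures of the same strain.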 As to conditions: S. cerevisiae rad50 strain growth inhibition; at 50.0 µM; active compounds read high. The method in brief:
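Cells are treated with compound, grown, and their growth is then scored against vehicle-only cultures of the same repair-deficient yeast strain.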

Test [2] can be described thus: NCI Yeast Anticancer Drug Screen. Data for the mec2-1 strain (AID 157). Particulars: S. cerevisiae mec2-1 strain, at 50.0 µM, active compounds read high. The method in brief:
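Using mec2-1 yeast: add compound, measure growth, express inhibition versus vehicle-treated cultures.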

The nature of test [3]: NCI Yeast Anticancer Drug Screen. Data for the sgs1 mgt1 strain (AID 161).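 Note: 0% = growth of cultures given vehicle only.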 Particulars: S. cerevisiae sgs1 mgt1 strain, at 50.0 µM, active compounds read high. The gist of the method: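 Compounds are added to genetically altered yeast, and growth is compared with cultures given vehicle alone to give percent inhibition.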
The nature of test [4]: NCI Yeast Anticancer Drug Screen. Data for the cln2 rad14 strain (AID 165).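 Note: 0% = growth equal to vehicle treated cultures.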 As to conditions: S. cerevisiae cln2 rad14 strain, at 50.0 µM, active compounds read high. The gist of the method:
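Yeast strain cln2 rad14, bearing defects in cell cycle control and DNA repair, serves as the test system; values reflect growth inhibition compared with vehicle.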

A short description of test [5]: NCI Yeast Anticancer Drug Screen. Data for the bub3 strain (AID 167). Particulars: S. cerevisiae bub3 mutant strain, at 50.0 µM, active compounds read high. The gist of the method:
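Part of a panel of yeast mutants defective in DNA damage repair or cell cycle regulation. Each strain is grown with compound, and inhibition is calculated relative to solvent-treated cultures.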

Test [6] is described as follows: NCI Yeast Anticancer Drug Screen. Data for the mlh1 rad18 strain (AID 175). Particulars: S. cerevisiae mlh1 rad18 strain growth inhibition; at 50.0 µM; active compounds read high. The method in brief: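 Steps: expose repair-defective yeast to compound; measure growth; express inhibition against vehicle-treated controls.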

37 molecules from PubChem BioAssay (NCI) can be followed below.

Each structure is given as a SMILES string. Several values for one entry are separate records, joined by “and”; a condition that tells them apart may be missing. Equal values may be shown once. This is part of a sample that, as a whole, favours compounds with a hit. Of some 79,000 tested, about 15% had one in any assay. Unmarked numbers belong to inactive results. Activity calls are given as the source filed them. Cut-off read from the data, not from the text of the source: active = growth inhibition above about 70%; inactive = the rest.

On to `C=C[CH2][Sn]([CH2]C=C)([c]1ccccc1)[c]1ccccc1`, for which the growth inhibition in test [1] was 47.6%; in test [2] it was 18.6%; in test [3], 28.8%; in test [4], 6.7%; in test [5], -7.55%; in test [6], 16.4%.
For `O=[N+]([O-])c1c(F)cc(F)c([N+](=O)[O-])c1F`, the growth inhibition in test [1] was -29.5%; in test [2], -6.15%; in test [3] it was -11.6%; in test [4] it was -28.2%; in test [5] it was -4.75%; in test [6] it was 52.9%.
In the case of `FC(F)(F)C1(F)N(Cc2ccccc2)C1(F)C(F)(F)F` (configuration not stated), the growth inhibition in test [1] is 9.1%; in test [2], -7.5%; in test [3], -10.3%; in test [4], -6.65%; in test [5] it was 7%; in test [6], -9.95%.
As for `CCCCCCOC(=O)C(N)Cc1ccc(OC)c(N(CCCl)CCCl)c1` (configuration not stated), the growth inhibition in test [1] was 6.5%; in test [2] it was 3.65%; in test [3], -3.55%; in test [4] it was 5.7%; in test [5], -1.6%; in test [6], -2.7%.
In the case of `CN1CCCC2(CCCc3ccccc32)C1` (configuration not stated), the growth inhibition in test [1] is 14.2%; in test [2], -33.1%; in test [3], -25.9%; in test [4], 15.3%; in test [5], -13.3%; in test [6], -5.2%.
For `O=C1CCCC2C3CC(CN12)C1CCCCN1C3` (configuration not stated), the growth inhibition in test [1] is 9.85% and 15.7%; in test [2], -18.3% and -13.9%; in test [3] it was -3.4% and 6.75%; in test [4], 9.05% and 21.3%; in test [5] it was -11.8% and 26.9%; in test [6], -29.3% and 32.3%.
For `CS(=O)(=O)Cl`, the growth inhibition in test [1] was 7.65%; in test [2], -26.9%; in test [3] it was 16.4%; in test [4], 13.1%; in test [5] it was -4.85%; in test [6], 0%.
On to `CCCC1C(=O)NC(=O)NC1=O`, for which the growth inhibition in test [1] was 6.3%; in test [2] it was -6%; in test [3] it was -0.75%; in test [4] it was -10.9%; in test [5] it was 3.75%; in test [6] it was -1.05%.
As to `COc1ccc2c3c1OC1C4(OC)CCC5(c6c(O)ccc(O)c64)C(C2)N(C)CCC315` (configuration not stated), the growth inhibition in test [1] was 5.75%; in test [2], 4%; in test [3] it was 7.2%; in test [4] it was 13.3%; in test [5], -6.4%; in test [6] it was 4.15%.
In the case of `COc1cc(C2CNCc3cc(OC)c(O)cc32)ccc1O` (configuration not stated), the growth inhibition in test [1] was 0.05%; in test [2], -7.1%; in test [3], -11.1%; in test [4], -17.8%; in test [5], -9.85%; in test [6], 1.2%.
With `NCC#CCNCCCN1CC1`, the growth inhibition in test [1] was 8.2%; in test [2], 47.2%; in test [3], -9.4%; in test [4], 16.9%; in test [5] it was -1.55%; in test [6], -41.5%.
Regarding `C1=C\CCC2SC2CC/1` (configuration not stated), the growth inhibition in test [1] is 2.1%; in test [2], -16.9%; in test [3], -5.95%; in test [4], -14.6%; in test [5], 12.4%; in test [6] it was -7.5%.
Take `CN(C)CCN=C(N)N[N+](=O)[O-]`: the growth inhibition in test [1] was 1.35%; in test [2], 3.75%; in test [3], -15.4%; in test [4] it was -96.4%; in test [5], 2.4%; in test [6], -38%.
As for `Cc1cc(NC(=O)CCc2ccc(N3C(N)=NC(N)=NC3(C)C)cc2Cl)ccc1S(=O)(=O)F`, the growth inhibition is 72.5% (active) in test [1]; 94.1% (active) in test [2]; 94.7% (active) in test [3]; 4.55% in test [4]; 54% in test [5]; 83.3% (active) in test [6].
With `O=C(O)c1ccc(Cl)c(Cl)c1.[Ni]`, the growth inhibition was -19.1% in test [1]; -16.4% in test [2]; -4.35% in test [3]; -11.9% in test [4]; -23.4% in test [5]; -19.7% in test [6].
Consider `CC(=O)[O-].[Ni].c1ccc(/C(=N\Nc2ccccn2)c2ccccn2)cc1`, for which the growth inhibition is 19.8% in test [1]; 3.15% in test [2]; 4.25% in test [3]; -3.7% in test [4]; -4.6% in test [5]; 18.6% in test [6].
For the molecule `Nc1cc(N)nc(N)n1`, the growth inhibition in test [1] is 18.1%; in test [2] it was -2.9%; in test [3], 1.35%; in test [4], -4.6%; in test [5], -18.9%; in test [6] it was 6.2%.
Consider `Cc1cccc(-n2c(C)nc3ccccc3c2=O)c1C`, for which the growth inhibition in test [1] is -15.2%; in test [2], -1.1%; in test [3] it was -3.35%; in test [4] it was -2.6%; in test [5], -0.6%; in test [6], -13.1%.
With `O=NN1CCOC1=NC1CCCCC1`, the growth inhibition in test [1] is -3.65%; in test [2] it was -12.2%; in test [3] it was -11.2%; in test [4], -63%; in test [5], -22.7%; in test [6], -9%.
For `COc1ccc2c3c1O[C@]1(C)C34CCN(C)C(C2)C42C=C[C@@]1(OC)c1c(O)ccc(O)c12`, the growth inhibition in test [1] is 6.55%; in test [2] it was -13.2%; in test [3], -12.8%; in test [4], 7.9%; in test [5], -10.6%; in test [6], -0.9%.
For `CCOP(=O)(OCC)Oc1ccc([N+](=O)[O-])c(CC)c1`, the growth inhibition is -2.55% in test [1]; -3.55% in test [2]; -0.3% in test [3]; 3.5% in test [4]; 18.5% in test [5]; -8.25% in test [6].
Take `CCOC(=O)C1C2(C)NC(=O)C1(Cc1ccccc1)c1ccc(O)cc1O2` (configuration not stated): the growth inhibition in test [1] is 4.05%; in test [2] it was 3.1%; in test [3], -13.1%; in test [4], 0.05%; in test [5] it was 2.5%; in test [6], -1.05%.
Consider `CCCC(C)C1(C)C(=O)NC(=O)N(C)C1=O` (configuration not stated), for which the growth inhibition is 4.35% in test [1]; 18.1% in test [2]; 0.15% in test [3]; 11.8% in test [4]; 1.05% in test [5]; -11.9% in test [6].
With `Oc1ccc(Nc2c3ccc(Cl)cc3nc3ccc(-c4ccccc4)cc23)cc1CN(CCCl)CCCl`, the growth inhibition in test [1] is 98.4% (active); in test [2], 98.7% (active); in test [3], 98.8% (active); in test [4], 98.3% (active); in test [5] it was 93.5% (active); in test [6] it was 97.5% (active).
Turning to `N#CC(C#N)=Cc1cccc(C=C(C#N)C#N)c1`, the growth inhibition in test [1] is -0.55%; in test [2], -3.65%; in test [3], 12.9%; in test [4] it was 8.3%; in test [5] it was 0.65%; in test [6], -24.6%.
As to `CN(C)CCN(C)C.[C-]#[O+].[C-]#[O+].[C-]#[O+].[C-]#[O+].[W+2]`, the growth inhibition was -13% in test [1]; -4.65% in test [2]; -7.5% in test [3]; -51.1% in test [4]; 2.1% in test [5]; 0.05% in test [6].
Consider `CCCN1CCC2(CC1)COCc1ccccc12`, for which the growth inhibition in test [1] was 30.8%; in test [2], 26.9%; in test [3], 28.4%; in test [4], 12.6%; in test [5] it was 15.1%; in test [6] it was 34.8%.
As to `CN(C)c1ccc(-c2ccc(N(C)C)cc2)cc1`, the growth inhibition in test [1] is -10.6%; in test [2] it was 7.3%; in test [3], 5.45%; in test [4] it was 17.6%; in test [5], 3.2%; in test [6], -2.6%.
As for `CCCCCCCCCCCCCCCC[As]1c2ccccc2Nc2ccccc21`, the growth inhibition in test [1] is 4.4%; in test [2], 16.7%; in test [3], 7.05%; in test [4], 81.3% (active); in test [5] it was 7.45%; in test [6], 28.5%.
As to `ICCCI`, the growth inhibition in test [1] is 0.6%; in test [2], -29.8%; in test [3] it was 16.1%; in test [4] it was 3.8%; in test [5] it was 19%; in test [6], 3.2%.
With `CC(C)(C)C(=O)CC(=O)C(C)(C)C.[Cl][Sb]1([Cl])[c]2ccccc2Cc2cccc[c]21`, the growth inhibition in test [1] is -1.05%; in test [2] it was 23.9%; in test [3] it was 20.1%; in test [4], -13.8%; in test [5], 0.75%; in test [6], 8.95%.
As to `O=P(N1CCOCC1)(N1CC1)N1CC1`, the growth inhibition is 15.4% in test [1]; -7.35% in test [2]; -0.15% in test [3]; 13.7% in test [4]; 9% in test [5]; 34.7% in test [6].
For `CC(C)CCC[C@@H](C)[C@H]1CC[C@H]2[C@@H]3CC[C@H]4C[C@H]5N[C@H]5C[C@]4(C)[C@H]3CC[C@]12C`, the growth inhibition is 10.6% in test [1]; -21.8% in test [2]; 5.2% in test [3]; -3.55% in test [4]; -9.6% in test [5]; 0.1% in test [6].
Take `O=C(OCCOCCOC(=O)C(Cl)(Cl)Cl)C(Cl)(Cl)Cl`: the growth inhibition in test [1] was -47%; in test [2] it was -33.1%; in test [3] it was -29.4%; in test [4], 39.2%; in test [5] it was -46.6%; in test [6] it was 7.95%.
Regarding `Nc1ccc(C(=O)Nc2ccc([As](=O)(O)O)cc2)cc1`, the growth inhibition in test [1] was 4.35%; in test [2], 11.4%; in test [3], 7.8%; in test [4], -17.3%; in test [5], 5.4%; in test [6], 23.9%.
Regarding `COC(=O)C1C2CC3c4c(c5ccc(OC)cc5n4[N+](=O)[O-])CCN3CC2CC(OC(=O)c2cc(OC)c(OC)c(OC)c2)C1OC` (configuration not stated), the growth inhibition in test [1] was -14%; in test [2] it was -50.5%; in test [3] it was -34.4%; in test [4] it was -17.9%; in test [5] it was -22.2%; in test [6], -3.9%.
For `c1c[nH]c(Cc2ncc(Cc3cnc[nH]3)[nH]2)n1`, the growth inhibition in test [1] was 4.4%; in test [2], -20.6%; in test [3], -9.55%; in test [4] it was 21.8%; in test [5] it was -13%; in test [6], -9.6%.
